This passage reports inhibition results from PubChem BioAssay AID449762 (Southern Research Specialized Biocontainment Screening …, 2010).

About 1,900 (0.58%) of roughly 330,000 compounds were called active. Roughly 4% stayed inconclusive and do not appear here. Rule as the data show it: inconclusive = inhibition above about 70% without an active follow-up result; inactive = below that. A selection follows. Measured potencies and affinities stand elsewhere.

For orientation: inhibition means the drop in the measured response relative to a control, in per cent.

The nature of the experiment: M. tuberculosis growth inhibition, HTS (AID 449762).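 Also: bacterial growth assessed after seven days of incubation.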 The settings on record: M. tuberculosis H37Rv growth inhibition, 7H9 media; at 25 µM; active compounds read high.
For `CCCCCn1c(CCC(=O)Oc2ccccc2OC)nc2c1c(=O)[nH]c(=O)n2CCCC`, the inhibition was 4.88% (inactive).

In the case of `COc1ccccc1CNC(=O)COC(=O)c1ccccc1SCC(=O)N1CCCC1`, the inhibition is 1.81% (inactive).

`COc1ccccc1OCC(=O)N(Cc1nnc(-c2ccccc2Cl)o1)C1CC1`: the inhibition was 0.28% (inactive).

`COCCN(Cc1ccccc1)P(=O)(O)c1ccccc1OCC(=O)O`: the inhibition was -0.51% (inactive).

Consider `Cc1ccc2oc(=O)c(/C=C(\O)c3ccccc3)nc2c1`, for which the inhibition is -2.76% (inactive).

Turning to `C/C(O)=C/c1nc2ccccc2[nH]c1=O`, the inhibition is 3.14% (inactive).

For `CC(=O)Nc1ccc(NC(=O)C(C)Oc2ccc(C)nc2[N+](=O)[O-])cc1` (stereo not drawn), the inhibition is 6.29% (inactive).

Take `CCN(CCn1cccn1)C(=O)c1cc(COc2cccc3cccnc23)on1`: the inhibition is -3.82% (inactive).

In the case of `CC(C)(C)c1ccc(C(=O)N2CCN(CCNC(=O)C(=O)NCc3ccccc3)CC2)cc1`, the inhibition is -0.83% (inactive).

Take `Cc1ccc(C(=O)N2CCN(CCNC(=O)C(=O)NCc3ccc(Cl)cc3)CC2)cc1`: the inhibition was 4.33% (inactive).

As for `O=C(Nc1ccccc1)N(CCCN1CCOCC1)Cc1ccccc1F`, the inhibition was -5.07% (inactive).

As for `CCOC(=O)N1CCC2(CC1)CC(=O)c1c(ccc3oc(C(=O)O)c(C)c13)O2`, the inhibition was -2.67% (inactive).

As for `COc1ccc2c(c1)CC(N1CCN(C)CC1)c1cc(OC)ccc1S2` (stereo not drawn), the inhibition is 9.95% (inactive).

On to `c1ccc2c(c1)CC(N1CCCCC1)c1ccccc1S2` (stereo not drawn), for which the inhibition was 0.42% (inactive).

As for `O=C(Nc1cc([N+](=O)[O-])ccc1C(=O)NCCN1CCOCC1)c1ccccc1`, the inhibition was 5.18% (inactive).

Turning to `COCCn1c(SCc2nnc(-c3ccc(OC)c(OC)c3)o2)nnc1-c1ccncc1`, the inhibition was 5.88% (inactive).

On to `Cc1ccc(-c2nnc(NCc3nc4ccccc4[nH]3)c3ccccc23)cc1S(=O)(=O)N(C)C`, for which the inhibition was -2.52% (inactive).

`Cn1c(-c2sc3cc(C(F)(F)F)cnc3c2-c2ccccn2)n[nH]c1=S`: the inhibition was -2.76% (inactive).

Take `O=C(OCC(=O)N1CCCC1)c1ccccc1O`: the inhibition is 3.14% (inactive).

With `O=C(OCC(=O)N1CCCCCC1)c1ccccc1Br`, the inhibition was 4.05% (inactive).

With `CC1CN(C(=O)COC(=O)c2ccc(F)cc2Cl)CC(C)O1` (stereo not drawn), the inhibition is 6.83% (inactive).

For `CC12CCC(C(=O)NCCCN3CCOCC3)(C(Br)C1=O)C2(C)C` (stereo not drawn), the inhibition is -0.09% (inactive).

For `Cc1cc(Cc2c(O)[nH]c(=S)[nH]c2=O)ccc1OC(C)C`, the inhibition is -6.7% (inactive).

Take `COC(=O)C1(CC2CC(c3ccccc3)=NO2)CCN(C(=O)OC(C)(C)C)CC1` (stereo not drawn): the inhibition was 3.82% (inactive).

For `Cc1cc(Cl)ccc1OCCCC(=O)NN`, the inhibition was 13.1% (inactive).

`Cc1cc(Cl)ccc1OCCCC(N)=O`: the inhibition was -4.53% (inactive).

Take `CCc1ccc(/C=C2/SC(=S)N(CCC(=O)NCCCN3CCOCC3)C2=O)cc1`: the inhibition was -8.2% (inactive).

In the case of `CN1CCN(c2ccc(NC(=O)c3ccc(-c4cccc([N+](=O)[O-])c4)o3)cc2)CC1`, the inhibition was 0.14% (inactive).

As for `CC(C)(C)C(=O)N1CCN(c2ccc(NC(=O)c3ccco3)cc2)CC1`, the inhibition is 2.75% (inactive).

For `COCCN1CCN(C(=O)c2cc(COc3cc(C)ccc3C)on2)CC1`, the inhibition is -2.97% (inactive).

As to `Cc1cnc(NC(=O)CC2CCCC2)s1`, the inhibition is 1.33% (inactive).

Take `Cc1cnc(NC(=O)C2CCC(C(C)(C)C)CC2)s1` (stereo not drawn): the inhibition was -5.46% (inactive).

Take `Cc1cccc(NC(=O)COC(=O)c2ccc3c(=O)n4c(nc3c2)CCC4)c1`: the inhibition was 0.33% (inactive).

With `CCNC(=O)NC(=O)C(C)On1nnc2ccc(S(=O)(=O)N(CC)CC)cc21` (stereo not drawn), the inhibition was -3.62% (inactive).

`C=CCSc1nc(N)c2c(C)c(C)sc2n1`: the inhibition is -14.5% (inactive).

Regarding `O=c1c2c(-c3ccccc3)csc2ncn1/N=C/c1cccc([N+](=O)[O-])c1O`, the inhibition is 0.37% (inactive).

For the compound `O=c1c2c(-c3ccc(Cl)cc3)csc2ncn1/N=C/c1cccc([N+](=O)[O-])c1O`, the inhibition was 3.59% (inactive).

For `CCOC(=O)N1CCN(c2c(NCC3CCCO3)c(=O)c2=O)CC1` (stereo not drawn), the inhibition is 2.94% (inactive).

For the compound `COC(=O)c1cccc(NC(=O)CSc2nnc(C)o2)c1`, the inhibition is 3.7% (inactive).

As for `CCOc1ccc(CC2S/C(=N/c3ccccn3)NC2=O)cc1` (stereo not drawn), the inhibition is -1.03% (inactive).

In the case of `Nc1ccc(CC2SC(=O)NC2=O)cc1` (stereo not drawn), the inhibition was -2.9% (inactive).

Regarding `CCc1c(C(=O)Nc2ccc(OC)cc2)[nH]c(C)c1C(C)=O`, the inhibition is 0.65% (inactive).

`O=S(=O)(Nc1ncccn1)c1ccc(Cl)cc1`: the inhibition was -3.71% (inactive).

On to `CCCC(=O)Nc1nc2nc(-c3ccccc3)cc(=O)n2[nH]1`, for which the inhibition was -6.79% (inactive).

For the compound `CCC(=O)Nc1nc2nc(-c3ccccc3)cc(=O)n2[nH]1`, the inhibition was -4.67% (inactive).

On to `Clc1cccc(Cl)c1COc1ccncc1`, for which the inhibition was -7.66% (inactive).

With `O=C(CNC(=O)c1ccccc1Cl)OC1CCOC1=O` (stereo not drawn), the inhibition was 0.14% (inactive).

With `S=C(Nc1ccc2nsnc2c1)NC1CCCCC1`, the inhibition is -5.66% (inactive).

On to `CC(=O)c1cccc(NC(=S)NC2CC2)c1`, for which the inhibition was -5.17% (inactive).

Take `O=C(Nc1ccc2nsnc2c1)C1CC1`: the inhibition is 0.63% (inactive).

As to `CC(=O)c1cccc(NC(=S)NC2CCCCC2)c1`, the inhibition was 0.31% (inactive).

As to `CCc1c(C)sc(NC(=O)c2cc(-c3cc(OC)ccc3OC)on2)c1C#N`, the inhibition was 9.02% (inactive).

Turning to `CCCCCCCCNC(CO)(CO)CO`, the inhibition is -13.8% (inactive).

Turning to `O=C(C1=C[C@H](c2ccc(Br)cc2)C[C@H](OCCCCO)O1)N1CCOCC1`, the inhibition was 8.9% (inactive).

For `CCn1cc(CNC(=O)C2CCC(=O)N(C3CCCCCC3)C2)cn1` (stereo not drawn), the inhibition is -6.38% (inactive).

With `COC(=O)C1=NNC(C(=O)c2ccco2)C1c1ccccc1` (stereo not drawn), the inhibition was 4.3% (inactive).

Regarding `CCOC(=O)c1ccccc1NC(=O)COC(=O)C1CCCC1`, the inhibition was 27.5% (inactive).

Consider `CC[C@@H](C)[C@H](CN[C@H](CNC)[C@@H](C)O)NCCc1ccc(OC)cc1`, for which the inhibition was 0.9% (inactive).

For `CC[C@H](C)[C@@H](CNC)NC[C@@H](Cc1ccc(O)cc1)NCC(C)(C)C`, the inhibition is -12.2% (inactive).

With `CCCCN(CC)C(=O)CSc1nc2ccccc2c(=O)n1CC1COc2ccccc2O1` (stereo not drawn), the inhibition was 15% (inactive).

As for `O=C(NCc1cccc(Cl)c1)c1cc(=O)[nH]c2ccccc12`, the inhibition is -6.18% (inactive).

On to `COC(=O)CN(C#N)c1nc(OC)nc(N(C)C)n1`, for which the inhibition was 9.53% (inactive).

With `CCOC(=O)CN(C#N)c1nc(C)cc(C)n1`, the inhibition was -0.56% (inactive).
